Each structure is given as a SMILES string.
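Note: KINOMEscan kinase panel screen.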

In the first assay the test system is CDK2. To be noted: concentration: 1 μM, replicates: in singlicate; n = 1.
For the compound `CNc1nc(-c2ccc3c(N)n[nH]c3c2)cc(N2C[C@@H](C(=O)NC3CCCCC3)OC[C@H]2C)n1` [GSK2375584], the “%Inh” value is 0%.
As for `COc1cccc(C2=C(Nc3cc(Cl)c(O)c(Cl)c3)C(=O)NC2=O)c1` [SB-390767], the “%Inh” value is recorded as 0%.
Same read-out and setting: in the case of `Cn1cnc2c(N)ncnc21` [SKF-97623] it was 44%; in that of `O=c1cc(N2CCOCC2)nc2n(Cc3ccccc3F)ccn12` [GSK2297428], 0%.
On to `COc1ccc(-c2coc3ccc(-c4nnc(C)o4)cc23)cc1`, for which the “%Inh” value was determined as 0%.
In the case of `Cc1ccccc1-c1cc(-c2c[nH]nc2-c2ccccn2)ccn1` [GW680061], the “%Inh” value is reported as 0%.
For the compound `Nc1cccc(-c2ccc3c(N)n[nH]c3c2)n1` [GSK2192730], the “%Inh” value came out at 0%.
Regarding `CNC(=O)c1ccc(C)c(-n2c(C)cc(OCc3ccc(F)cc3F)c(Br)c2=O)c1`, the “%Inh” value is 0%.
On to `O=C(Nc1n[nH]c2nc(-c3ccco3)c(Br)cc12)C1CCN(Cc2ccccc2)C1.O=C(O)[C@H](O)[C@@H](O)C(=O)O` (stereo not drawn) [SB-742034], for which the “%Inh” value came to 13%.
`NS(=O)(=O)c1cccc(N/C=C2\C(=O)Nc3ccc(S(=O)(=O)Cc4c(Cl)cccc4Cl)cc32)c1` [GSK398099]: the “%Inh” value was found to be 0%.
`c1ccc(-c2ccnc3[nH]ccc23)cc1` [SB-693578]: the “%Inh” value was 0%.
As to `CNc1nc(-c2ccc3c(N)n[nH]c3c2)cc(N2C[C@@H](C(=O)Nc3ccccc3)CC[C@H]2C)n1` [GSK2298859], the “%Inh” value was 0%.
Take `COC(=O)c1cccc(NC(=O)NC2CCN(c3ccnc(Nc4ccc(OC)cc4)n3)C2)c1` (stereo not drawn) [GSK1379746]: the “%Inh” value is given as 5%.
For the compound `COc1ccc(Nc2nccc(-c3ccc(NC(=O)c4cc5cc(F)ccc5[nH]4)cc3)n2)cc1` [GSK1229496], the “%Inh” value is given as 0%.
On to `Cl.Cl.Cl.N#Cc1ccc(CCNc2nccc(-c3cccc(CN4CCNCC4)c3)n2)cc1` [GSK2137462], for which the “%Inh” value is given as 0%.
`O=C(Nc1n[nH]c2cc(-c3ccsc3)ccc12)C1CC1` [SB-732932]: the “%Inh” value stood at 57%.
On the same count and under the same terms, in the case of `COc1ccc(Nc2nccc(N3CCC(NC(=O)c4cc5ccccc5s4)C3)n2)cc1` (stereo not drawn) [GSK1379738] it was 0%.
Regarding `COc1ccc2cc(-c3nc(-c4ccccc4C(C)C)[nH]c3-c3ccncc3)ccc2c1` [SB-660566], the “%Inh” value came out at 0%.
For `CC[C@@H]1CO[C@H](C(=O)Nc2ccccc2)CN1c1cc(-c2ccc3c(N)n[nH]c3c2)nc(NC)n1` [GSK2376236], the “%Inh” value turned out to be 0%.
`Cc1ccc(NC(=O)c2ccc(Cl)cc2)cc1-c1ccc(C(=O)Nc2ccncc2)cc1` [GSK1398467]: the “%Inh” value was 0%.
Regarding `COc1cccc(NC(=O)Nc2ccc(C)c(-c3ccc(C(=O)Nc4ccncc4)cc3)c2)c1` [GSK1398474], the “%Inh” value is listed as 24%.
With `COc1ccc(CSc2nnc(-c3ccc4c(c3)CCO4)o2)cc1`, the “%Inh” value came out at 0%.
With `Cc1cccc2c(-c3ccncn3)c(-c3ccc(F)cc3)nn12` [GW515532], the “%Inh” value is listed as 0%.

A further assay deals with CDK3. The note with it: concentration: 1 μM, replicates: in singlicate; n = 1.
Take `Cc1ccc(NC(=O)Nc2ccc(Cl)c(C(F)(F)F)c2)cc1-c1ccc(C(=O)Nc2ccncc2)cc1` [GSK1398470]: the “%Inh” value stood at 0%.
With `FC(F)(F)c1ccccc1-c1cc(-c2c[nH]nc2-c2ccccn2)ccn1` [GW679396], the “%Inh” value is 0%.
`COC(=O)c1cccc(NC(=O)NC2CCN(c3ccnc(Nc4ccc(F)cc4)n3)C2)c1` (stereo not drawn) [GSK1379725]: the “%Inh” value is 4%.
Turning to `Fc1ccc(-c2nn3cccc(F)c3c2-c2ccncc2)cc1` [GW475620], the “%Inh” value stood at 0%.
For `Cc1ccc(NC(=O)Nc2ccc(Cl)cc2)cc1-c1ccc(C(=O)Nc2ccncc2)cc1` [GSK1398472], the “%Inh” value is 8%.
Turning to `COC(=O)C(Cc1ccccc1)NC(=O)NC1CCN(c2ccnc(Nc3ccc(F)cc3)n2)C1` (stereo not drawn) [GSK1379714], the “%Inh” value is reported as 6%.
`COc1ccc(Nc2nccc(NCCNC(=O)Nc3cc(C)ccc3C)n2)cc1` [GSK1379899]: the “%Inh” value is given as 6%.
Turning to `Fc1ccc(-c2nc3n(c2-c2ccncc2)CCS3)cc1` [GI98581], the “%Inh” value was 24%.
Still for that read-out and setting: then `CC(=O)c1cccc(NC(=O)NC2CCN(c3ccnc(Nc4ccc(F)cc4)n3)C2)c1` (stereo not drawn) [GSK1379710], with 6%.
Turning to `Cc1ccc(-c2nc(Nc3ccncc3)c3ccccc3n2)s1` [GSK189015], the “%Inh” value is reported as 0%.
In the case of `O=c1cc(N2CCOCC2)nc2n(Cc3cccc(Cl)c3Cl)c3ccccc3n12` [GSK2299009], the “%Inh” value is 29%.
With `Cc1ccccc1Cn1ccn2c(=O)cc(N3CCOCC3)nc12` [GSK2269905], the “%Inh” value is recorded as 12%.
Still for that read-out and setting: in the case of `O=C(Nc1n[nH]c2nc(-c3cccs3)c(Br)cc12)C1CCCC1` [SB-743341] it was 67%; in that of `Cn1cncc1-c1cc2c(Nc3ccc(OCc4ccccc4)cc3)ncnc2cn1` [GW281179], 7%; in that of `CNc1nc(-c2ccc3c(N)n[nH]c3c2)cc(N2C[C@@H](C(=O)NC3CCCCC3)OC[C@H]2C)n1` [GSK2375584], 0%.
Turning to `COc1cccc(C2=C(Nc3cc(Cl)c(O)c(Cl)c3)C(=O)NC2=O)c1` [SB-390767], the “%Inh” value is 18%.
Consider `Cn1cnc2c(N)ncnc21` [SKF-97623], for which the “%Inh” value was 0%.
Still for that read-out and setting: then `O=c1cc(N2CCOCC2)nc2n(Cc3ccccc3F)ccn12` [GSK2297428], with 0%; and `COc1ccc(-c2coc3ccc(-c4nnc(C)o4)cc23)cc1`, with 0%.
The same measure, in the same setting: in the case of `Cc1ccccc1-c1cc(-c2c[nH]nc2-c2ccccn2)ccn1` [GW680061] it was 17%; in that of `Nc1cccc(-c2ccc3c(N)n[nH]c3c2)n1` [GSK2192730], 7%; in that of `CNC(=O)c1ccc(C)c(-n2c(C)cc(OCc3ccc(F)cc3F)c(Br)c2=O)c1`, 15%.
In the case of `O=C(Nc1n[nH]c2nc(-c3ccco3)c(Br)cc12)C1CCN(Cc2ccccc2)C1.O=C(O)[C@H](O)[C@@H](O)C(=O)O` (stereo not drawn) [SB-742034], the “%Inh” value was 0%.
On to `NS(=O)(=O)c1cccc(N/C=C2\C(=O)Nc3ccc(S(=O)(=O)Cc4c(Cl)cccc4Cl)cc32)c1` [GSK398099], for which the “%Inh” value is recorded as 24%.
With `c1ccc(-c2ccnc3[nH]ccc23)cc1` [SB-693578], the “%Inh” value is recorded as 2%.
Regarding `CNc1nc(-c2ccc3c(N)n[nH]c3c2)cc(N2C[C@@H](C(=O)Nc3ccccc3)CC[C@H]2C)n1` [GSK2298859], the “%Inh” value was found to be 0%.
Turning to `COC(=O)c1cccc(NC(=O)NC2CCN(c3ccnc(Nc4ccc(OC)cc4)n3)C2)c1` (stereo not drawn) [GSK1379746], the “%Inh” value was found to be 9%.
The same measure, in the same setting: in the case of `COc1ccc(Nc2nccc(-c3ccc(NC(=O)c4cc5cc(F)ccc5[nH]4)cc3)n2)cc1` [GSK1229496] it was 0%; in that of `Cl.Cl.Cl.N#Cc1ccc(CCNc2nccc(-c3cccc(CN4CCNCC4)c3)n2)cc1` [GSK2137462], 0%; in that of `O=C(Nc1n[nH]c2cc(-c3ccsc3)ccc12)C1CC1` [SB-732932], 38%.
As to `COc1ccc(Nc2nccc(N3CCC(NC(=O)c4cc5ccccc5s4)C3)n2)cc1` (stereo not drawn) [GSK1379738], the “%Inh” value amounted to 12%.
The same measure, in the same setting: in the case of `COc1ccc2cc(-c3nc(-c4ccccc4C(C)C)[nH]c3-c3ccncc3)ccc2c1` [SB-660566] it was 13%; in that of `CC[C@@H]1CO[C@H](C(=O)Nc2ccccc2)CN1c1cc(-c2ccc3c(N)n[nH]c3c2)nc(NC)n1` [GSK2376236], 9%.
Turning to `Cc1ccc(NC(=O)c2ccc(Cl)cc2)cc1-c1ccc(C(=O)Nc2ccncc2)cc1` [GSK1398467], the “%Inh” value came to 6%.
Consider `COc1cccc(NC(=O)Nc2ccc(C)c(-c3ccc(C(=O)Nc4ccncc4)cc3)c2)c1` [GSK1398474], for which the “%Inh” value came to 0%.
With `COc1ccc(CSc2nnc(-c3ccc4c(c3)CCO4)o2)cc1`, the “%Inh” value was 0%.
Still for that read-out and setting: in the case of `Cc1cccc2c(-c3ccncn3)c(-c3ccc(F)cc3)nn12` [GW515532] it was 3%.

Values taken from publication PMC5540273 (PLoS ONE, 2017).
